# Screens from PubChem BioAssay.
# Only a selection was taken, and hits are over-represented in it overall.
# TTR transcr act: activators of transthyretin transcription; SH-SY5Y TTR promoter Gaussia luciferase, luminescence; 100% = recombinant luciferase protein wells; 92,000 compounds, 1.3% hits; activation, % at 16.7 µM;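 active means activation above the mean of all tested compounds plus 3 SD, cut at about 9.5% in these data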;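 further: cells exposed to compounds for one day before reading; 0% = median of all test compound wells on the plate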
# TTR inh HuH7: HuH7 TTR transcription inhibition, counter-screen; shares compounds with TTR transcr act; HuH7 TTR promoter-Gaussia luciferase reporter, luminescence; 1,100 compounds, 4% hits; inhibition, % at 16.7 µM; AID 1117279;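 active means average inhibition above the solvent-only control wells' mean plus 3 SD, cut at about 15% in these data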;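 further: 0% = cells with DMSO only and 100% = cells with inhibitor control FD; inhibitors lower well luminescence so higher value means more inhibition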
# TTR act confirm: confirmation of human transthyretin transcription activators. shares compounds with TTR transcr act. SHSY5Y TTR promoter Gaussia luciferase, luminescence; 100% = purified Lucia enzyme wells, no cells. activation, % at 16.7 µM. 1,100 tested, under 10 active;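 active means mean activation above a set limit taken from the earlier primary screen, cut at about 11% in these data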;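 further: 0% = DMSO-treated cells and 100% = recombinant Lucia luciferase without cells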
# * marks the source's active call; other numbers are inactive results; ! = a repeat was not active.
SMILES,TTR transcr act,others
O=C(COc1ccccc1[N+](=O)[O-])Nc1cccc(C(=O)Nc2ccccc2C(=O)O)c1,-1,
O=C1[C@H]2[C@@H](/C=C/c3ccccc3)N3C(=O)CN(CC4CC4)C(=O)[C@@]3(Cc3ccccc3)[C@H]2C(=O)N1c1ccccc1,-1,
C=CCOC(=O)C1C(=O)CC(C)(O)C(C(=O)OCC=C)C1c1ccc(N(C)C)cc1 (centres undefined),25*,TTR inh HuH7=-10;TTR act confirm=0
CN(Cc1ccccc1)C(=O)c1ccc(NC(=O)Cc2cccc(NC(=O)C3CCCN(C(=O)C4CCC4)C3)c2)cc1 (centres undefined),0,
COc1cccc(CNC(=O)[C@@H]2CCCN2C(=O)[C@@H]2CCCN2C(=O)c2ccc(Cl)cc2)c1,0,
C=C(Cl)COc1cc(C)cc2oc(=O)cc(CC)c12,-3,
COc1ccc(-n2c(=O)c3ccccc3n(CC(=O)OCc3ccccc3)c2=O)cc1OC,1,
CCOc1cc2[nH]c(=S)n(CCC(=O)NCc3ccc(OC)cc3)c(=O)c2cc1OCC,26*,TTR inh HuH7=7;TTR act confirm=-1
COc1ccc(CN(C)C[C@H]2Oc3c(NC(=O)Nc4ccccc4)cccc3C(=O)N([C@H](C)CO)C[C@@H]2C)cc1,-3,
COc1cc(OC)c(C2C(C#N)=C(C)NC(C)=C2C#N)c(C(=O)O)c1,30*,TTR inh HuH7=-3;TTR act confirm=1
CCOc1ccc(S(=O)(=O)N2CCN(Cc3ccc4c(c3)OCO4)CC2)cc1OCC,-2,
CN(Cc1ccco1)c1ncnc2ccc(-c3ccc4c(c3)OCO4)cc12,27*!,TTR inh HuH7=-6;TTR act confirm=0
O=C(CCN1CCCCC1)NCNC(=O)CCN1CCCCC1,-1,
Cc1cc(SCC(=O)c2cc3ccccc3o2)nc2ccccc12,0,
CN1CCN(c2ccc(Cl)cc2NC(=O)/C=C/c2cccc(F)c2)CC1,-1,
Cc1ccc(C)c(-n2nnc3ccccc3c2=O)c1,2,
CCN(C(=O)CSc1nnc(SC)s1)c1c(N)n(Cc2ccccc2)c(=O)[nH]c1=O,0,
O=S(Cc1ccccc1)c1ccccc1 (centres undefined),1,
Nc1[nH]c(C(=O)c2ccccc2)c(-c2ccc(Br)cc2)c1C(=O)N1CCN(CCO)CC1,-2,
O=C(CN1CCN(c2ccc(O)cc2)CC1)Nc1ccc(S(=O)(=O)N2CCCC2)cc1,0,
CN(C)c1ccc(NC(=O)Cn2ncn3c(cc4ccccc43)c2=O)cc1,-1,
Cc1ccnn1CC(=O)N/N=C/c1cccs1,-1,
CCCCOc1ccc(-c2[nH]ncc2C=O)cc1,-1,
O=[N+]([O-])c1cnc2ccccc2c1Sc1ccccc1,0,
C[C@@H]1CCN(C2CC2)S(=O)(=O)c2ccc(N3CCC[C@@H]3CO)cc2O1,0,
SMILES,TTR transcr act,others
O=C1OCC(O)=C1Cc1ccccc1,5,
Cc1cccc(C)c1OCC(=O)NCC1COc2ccccc2O1 (centres undefined),-1,
Cc1ccc([C@H]2C(C(=O)O)=CC[C@@H](c3ccc(Cl)cc3)N2S(=O)(=O)c2ccc(C)cc2)cc1,-3,
C=CCC1c2cccc(C(=O)O)c2C(=O)N1c1ccc(F)cc1 (centres undefined),12*,TTR inh HuH7=8;TTR act confirm=0
Cc1ccc(N2CC(C(=O)OCC(=O)Nc3ccccc3C)CC2=O)cc1 (centres undefined),0,
CC(C)n1nnnc1-c1cccc(Cl)c1,12*,TTR inh HuH7=1;TTR act confirm=1
COC(=O)c1ccc(-c2nc(-c3ccc(Br)o3)no2)cc1,-2,
O=C1CCN(Cc2ccccc2)C=C1c1ccc(C(F)(F)F)cc1,1,
Cc1ccc(C)c(SCC(=O)NCc2ccco2)c1,0,
Cc1ccc(N2CC(=O)Nc3c(oc4nc(-c5ccccc5)cc(C)c34)C2=O)cc1,-1,
CC(C)(C)OC(=O)N[C@H]1C=C[C@@H](CC(=O)OCC(F)(F)F)C1,1,
CC(=Nc1ccccc1)C1=C(O)COC1=O,18*,TTR inh HuH7=-6;TTR act confirm=0
Cc1cc(OCC(=O)NC2CC(C)(C)NC(C)(C)C2)c2c(C)cc(=O)oc2c1,1,
CCOc1ccc(/C=N/n2nnnc2N)cc1O,1,
COc1ccc(Cn2cc(COC(=O)N3CCCC3)nn2)cc1,0,
Cc1ccc(C(=O)NCC(=O)NC2CCCCCC2)cc1,1,
CC1(C(=O)NCc2ccccc2Br)CCN1Cc1ccc2ccccc2c1 (centres undefined),-2,
CN(C)CC(=O)N1c2ccccc2Sc2ccc(Cl)cc21,2,
CCOC(=O)c1c(-c2ccccc2)oc2ccc(O)c(CN3CCOCC3)c12,-4,
Cc1cccc(/C(N)=N/OC(=O)COc2ccc(Cl)c(C)c2)c1,11*,TTR inh HuH7=-10;TTR act confirm=-1
CC1CCC2(CC1)NC(=O)N(CC(=O)N1c3ccccc3CC1C)C2=O (centres undefined),-1,
Clc1ccc(C2Nc3cccc4cccc(c34)N2)cc1Cl,9.8*,TTR inh HuH7=5;TTR act confirm=-1
CCCc1cc(=O)c2ccc(OCC(C)=O)cc2o1,0,
CCOC(=O)c1cnc2c(-c3ccccc3)cnn2c1C,13*,TTR inh HuH7=-2;TTR act confirm=4
CCCCCNC(=O)c1cc(S(=O)(=O)N2CCCCC2)ccc1F,11*,TTR inh HuH7=-9;TTR act confirm=0
SMILES,TTR transcr act,others
CC(=O)c1ccc(NC(=O)CN2CCC(NC(=O)C3CCCCC3)CC2)cc1,4,
O=C(COC(=O)c1ccccn1)Nc1cccc(Cl)c1Cl,2,
C[N+](C)(C)CCCNC(=O)c1ccc(/C=N/O)nc1,20*,TTR inh HuH7=-7;TTR act confirm=1
CC(C)(C)NC(=O)NC(=O)CSc1nnc2ccccn12,0,
CCn1cc(S(=O)(=O)N2CCCC2)cn1,14*,TTR inh HuH7=-5;TTR act confirm=1
COc1ccc(-c2cc(=O)c3c(C)cc(O)cc3o2)cc1,-2,
Cc1cccc(-n2c(SCC(=O)N3CCN(c4ccccn4)CC3)nnc2N2CCOCC2)c1,0,
Cc1cc2nc(-c3ccco3)cc(C(F)(F)F)n2n1,-1,
CCOc1cc(C(=O)NC2CCCCCCC2)cc(OCC)c1OCC,-1,
C=CC[C@@H](CC(=O)N[C@@H](CO)Cc1ccccc1)C(=O)N[C@H](C)COC(=O)[C@@H](CC=C)Cc1ccc(F)cc1,-2,
NC(=NCc1ccccc1)C(N=Nc1ccccc1)C(=O)NCc1ccccc1 (centres undefined),5,
CCCCn1nc2cc(C(=O)NC3CCc4ccccc43)ccc2c1OCC (centres undefined),1,
Cc1ccc(NC(=S)N2CCN(c3ccccn3)CC2)cc1C,-2,
O=C(NNC(=O)c1ccccc1OCc1ccccc1Cl)c1csc(N2CCOCC2)n1,0,
O=[N+]([O-])c1cccc(NC(=S)N2CCOCC2)c1,1,
O=C(NCc1ccccc1)c1ccc(CO)cc1,-1,
CC(=O)Nc1ccc2c(c1)C(=O)c1cccc(C(=O)O)c1-2,-1,
CC(C)c1nc(C(N)=O)c2[nH]c(=O)n(-c3ccc(F)cc3)c2n1,9.8*,TTR inh HuH7=-8;TTR act confirm=-2
CCC1S/C(=N/S(=O)(=O)c2ccc(N)cc2)NC1=O (centres undefined),1,
O=C(NC12CC3CC(CC(C3)C1)C2)c1ccco1,-1,
O=C(OCc1ccccc1)[C@H](Cc1ccccc1)NC(=O)[C@@H]1CC=C[C@@H]2CCN(C3CCCCC3)C(=O)[C@@H]21,0,
CCOC(=O)c1ccccc1NC(=O)C(C)Oc1ccccc1 (centres undefined),-2,
